Among the data in PubChem BioAssay AID651776 (Vanderbilt Specialized Chemistry Center, 2012) are fold shift values, retold here.

The assay addresses Muscarinic acetylcholine receptor M5 (Homo sapiens) (UniProt P08912). Nature of the assay: M5 positive allosteric modulator fold shift, mechanism study, cell-based, calcium fluorescence (AID 651776). The following applies: M5-expressing cells, agonist fold-shift, agonist curve fold shift, stronger effect = higher value.

Muscarinic acetylcholine receptor M5 (Homo sapiens), sequence (P08912 whole entry, looked up): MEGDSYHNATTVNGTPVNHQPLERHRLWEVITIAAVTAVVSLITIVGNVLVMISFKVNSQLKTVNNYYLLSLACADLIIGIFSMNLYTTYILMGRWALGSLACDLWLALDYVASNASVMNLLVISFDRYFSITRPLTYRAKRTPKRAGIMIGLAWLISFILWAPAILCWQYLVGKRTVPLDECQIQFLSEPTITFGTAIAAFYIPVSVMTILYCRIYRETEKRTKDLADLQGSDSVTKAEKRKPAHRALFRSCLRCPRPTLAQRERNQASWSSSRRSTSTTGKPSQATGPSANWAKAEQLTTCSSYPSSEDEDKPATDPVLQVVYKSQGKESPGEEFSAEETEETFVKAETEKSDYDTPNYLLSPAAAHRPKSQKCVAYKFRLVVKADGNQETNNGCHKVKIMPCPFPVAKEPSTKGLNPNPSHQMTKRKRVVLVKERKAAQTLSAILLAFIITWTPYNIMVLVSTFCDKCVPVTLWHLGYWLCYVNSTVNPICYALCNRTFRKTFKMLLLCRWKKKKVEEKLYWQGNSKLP

In the case of `O=C1C(=O)N(CCOc2ccccc2)c2ccc(OC(F)(F)F)cc21`, the fold shift turned out to be 19.2.
